# The list is not random: actives were taken first. Their share in the collection is about 3%.
# VDR inhibitor – Inhibitors of the vitamin D receptor (VDR): qHTS | AID 504847, 2011 | 400,000 tested, 0.93% active | VDR-SRC2-3 peptide fluorescence polarization, 2 h | Vitamin D3 receptor (Homo sapiens), P11473 | Potency, µM, most hits filed as inhibitors
# Target sequence (P11473 whole entry, looked up): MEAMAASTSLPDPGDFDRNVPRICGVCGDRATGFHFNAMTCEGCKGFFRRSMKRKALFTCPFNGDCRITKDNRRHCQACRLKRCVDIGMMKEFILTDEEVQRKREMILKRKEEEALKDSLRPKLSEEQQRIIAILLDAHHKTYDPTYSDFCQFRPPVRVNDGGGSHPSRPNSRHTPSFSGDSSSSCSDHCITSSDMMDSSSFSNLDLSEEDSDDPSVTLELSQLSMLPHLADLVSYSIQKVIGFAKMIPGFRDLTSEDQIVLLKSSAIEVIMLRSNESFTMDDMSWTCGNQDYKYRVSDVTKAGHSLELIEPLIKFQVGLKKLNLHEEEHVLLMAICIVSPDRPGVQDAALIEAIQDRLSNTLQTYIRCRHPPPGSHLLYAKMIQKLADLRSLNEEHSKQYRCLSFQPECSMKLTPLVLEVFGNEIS
#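 The screen uses fluorescence polarization to detect compounds that interfere with recruitment of the SRC2-3 coactivator peptide to VDR; plates are read after 2 h at room temperature.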
# PLK1 PBD block – qHTS for Inhibitors of PLK1-PDB (polo-like kinase 1 - polo-box domain): Primary Screen; Serine/threonine-protein kinase PLK1 (Homo sapiens), P53350; Plk1 PBD binding of FITC phosphopeptide, fluorescence polarization; Potency, µM, hits mostly inhibitors; 360,000 tested, 2.8% active; also: series mostly up to about 57 µM; nearly all actives have a fitted effect of over 65% in size
# GCN5L2 inh – qHTS Assay for Inhibitors of GCN5L2; Histone acetyltransferase KAT2A (Homo sapiens), Q92830; GCN5L2 HAT assay, ThioGlo1 CoA-SH fluorescence; Potency, µM (highest dose often 58.9 µM), actives largely listed as inhibitors; 390,000 tested, 0.21% active
#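 Enzyme at 20nM final was mixed with library compounds for 15 min at room temperature. Peptide H3(1-25) at 75uM, acetyl-CoA at 70uM and ThioGlo1 at 50uM were then added. Plates were read immediately and after 20 min (Ex340nm/Em540nm).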
# USP1-UAF1 inh – Inhibitors of USP1/UAF1: Primary Screen; 390,000 tested, 0.23% active; recombinant USP1/UAF1, Ub-Rhodamine cleavage fluorescence; Potency, µM (doses to about 57.1 µM), actives largely listed as inhibitors; Ubiquitin carboxyl-terminal hydrolase 1 (Homo sapiens), O94782; also: nearly all actives have a fitted effect of over 60% in size
#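 USP1/UAF1 complex (1 nM) preincubated 15 min at room temperature with compound, then Ub-Rho substrate (150 nM final) added. Kinetic fluorescence at 480/540 nm over 6 reads at 60 s intervals; 50 mM HEPES pH 7.8, 0.5 mM EDTA, 0.1 mg/ml BSA, 1 mM TCEP, 0.01% Tween-20.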
# PTAP TSG101 blk – qHTS Assay for Iinhibitors of HIV-1 Budding by Blocking the Interaction of PTAP/TSG101; Fluorescence polarization, FITC-PTAP peptide / Tsg101 binding; Potency, µM (highest dose often 115 µM), usual class: inhibitors; 340,000 tested, under 10 active; active = well fitted inhibition curve with a large enough effect in the main read-out, with a control signal flat, not every such curve was filed as active; inconclusive = small, poorly fitted or top-dose-only effect, or effect the other way, or a change in a side signal; inactive = no such curve, though single readings can be large or run the other way
#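 Fluorescence anisotropy tracks displacement of a FITC-tagged PTAP peptide (50 nM) from the Tsg101 binding domain (10 uM), following a 20 min room-temperature incubation at pH 7.5.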
# Numbers stand for hits; n = inactive; u = inconclusive; x = not tested or not shown; [ ] = another dose, or the depositor's remark. Unless noted, calls follow the shape of the dose curve; as a rule, active = well fitted curve in the direction sought with a large enough effect; inconclusive = small, poorly fitted or top-dose-only effect, or another doubt; inactive = no such curve, though single readings can be large; an effect the other way counts as inactive or inconclusive.
SMILES,VDR inhibitor,PLK1 PBD block,GCN5L2 inh,USP1-UAF1 inh,PTAP TSG101 blk
COC(=O)N(c1ccccc1)P1(=S)OCCO1,u,12µM,n,n,n
N#CSCC(=O)N1c2ccccc2CCc2ccccc21,u,11µM,n,n,n
CCCCN1C(=O)/C(=C/C=C/c2ccco2)C(=O)NC1=S,u,1.06µM,n,u,n
O=[N+]([O-])c1ccc(C(c2ccc([N+](=O)[O-])cc2)c2ccc([N+](=O)[O-])cc2)cc1,n,n,x,n,n
O=[N+]([O-])C(Br)(CO)CO,5.6µM,x,u,x,x
C=C1[C@@H]2C[C@]3(C(CC2=O)[C@]24C5C[C@H]3[C@H]2N(CC)C[C@]5(C)CC[C@@H]4O)[C@@H]1O (some centres not stated),n,x,n,x,x
Cc1ccc(NC2C(=O)NC(=O)NC2=O)cc1,14µM,n,x,u,n
Cc1ccc(CN2CCN(CC(=O)N3CCC4(CC3)OCCO4)C2=O)cc1,n,30µM,n[0.501 µM],n,n
Cc1cc(/C=C2\C(=O)NC(=O)N(c3ccc(F)cc3)C2=O)c(C)n1-c1cccc(C(=O)O)c1,n,16.8µM,n,n,n
COc1ccc(N=Nc2c(O)[nH]c(=S)[nH]c2=O)cc1,n,n,n,n,n
C[C@@H]1Cc2c(Cl)cc(C(=O)N[C@H](Cc3ccccc3)C(=O)O)c(O)c2C(=O)O1,n,x,n,x,x
C/C1=C/C(=O)O[C@@H]2C[C@@H](CC[C@H](C)/C=C\CC1)O[C@@](O)(C1CSC(=O)N1)C2 (some centres not stated),u,x,n,x,x
O=[N+]([O-])NC1=NCCN1Cc1ccc(Cl)nc1,u,27µM,n,n,n
COCc1cc(C)c(C#N)c(=S)[nH]1,n,27µM,n,n,n
COc1ccc(N2C(=O)NC(=O)/C(=C/c3ccc4c(c3)Cc3ccccc3-4)C2=O)cc1,x,x,n,x,x
O=C1NC(=O)C(Nc2ccccc2)C(=O)N1,25µM,n,x,n,n
C[C@@H]1O[C@H](C[N+](C)(C)C)C[C@@H]1O,n,x,n,x,x
CC[C@H](C)[C@H](NC(=O)CN)C(=O)N[C@@H](CC(C)C)C(=O)NCC(=O)N[C@@H](Cc1ccccc1)C(=O)N[C@H](C(=O)N[C@@H](Cc1ccccc1)C(=O)N[C@H](C(=O)N[C@@H](CC(C)C)C(=O)O)[C@@H](C)O)C(C)C,n,x,n,x,x
S=C(Nc1ccccc1)Nc1cccc(Br)c1,n,26.7µM,n,n,n
O=C(O)c1cccc2c1NC(c1cccc([N+](=O)[O-])c1)C1CC(Sc3ccccc3[N+](=O)[O-])C(Cl)C21 (configuration not stated),n,13µM,n,u,n
O=C(O)c1ccc2c(c1)C1C(Cl)C(Sc3ccccc3[N+](=O)[O-])CC1C(c1cccc([N+](=O)[O-])c1)N2 (configuration not stated),n,19µM,n,u,n
CCCC[C@@H](C)[C@@H](OC(=O)C[C@@H](CC(=O)O)C(=O)O)[C@H](C[C@@H](C)C[C@H](O)CCCC[C@@H](O)C[C@H](O)[C@H](C)N)OC(=O)C[C@H](CC(=O)O)C(=O)O,n,x,n,x,x
Cc1ccccc1N1C(=O)NC(=O)/C(=C\c2cc(Br)c(N3CCOCC3)o2)C1=O,u,n,n,u,u
CCN1C(=O)NC(=O)/C(=C\c2cn(CC(=O)O)c3ccccc23)C1=O,x,x,n,x,x
CC(=O)OC1CCC2(C)C3=C(CCC2C1(C)C)[C@@]1(C)CCC(C(C)CCC=C(C)C)[C@@]1(C)CC3 (some centres not stated),u,x,n,x,x
SMILES,VDR inhibitor,PLK1 PBD block,GCN5L2 inh,USP1-UAF1 inh,PTAP TSG101 blk
CCOc1ccc(N2C(=O)/C(=C\c3cccs3)C(=O)NC2=S)cc1,n,2.67µM,n,n,n
O=S(=O)(c1ccc(Cl)cc1)c1cc(Cl)c(Cl)cc1Cl,n,x,n,x,x
CCCCCCCC/C=C\CCCCCCCC(=O)OC[C@@H](COP(O)(O)=S)OC,17.8µM,x,5.01µM,x,x
Brc1ccccc1,n,n,n,n,n
O=C(O)[C@@H]1CSC(c2cccnc2)N1 (some centres not stated),n,x,x,x,x
O=[N+]([O-])c1ccc(-c2[se]c3ccccc3c2I)cc1,u,x,25µM,x,x
C=CCN1C(=O)/C(=C/c2cc(C)n(-c3ccccn3)c2C)C(=O)NC1=S,n,2.4µM,n,n,n
COc1cccc2c1C13CC[N+]4(CC5CC5)CO[C@]1(CCC(=O)C3)C4C2,n,x,n,x,x
COC(=O)NC(=S)Nc1ccccc1NC(=S)NC(=O)OC,n,u,n,n,n
CCOC(=O)c1c(/N=C/C2C(=O)NC(=S)NC2=O)sc(C)c1C,x,x,n,x,x
CC1C(=O)OC2C1CC[C@@]1(C)C=CC(=O)[C@@]3(C)O[C@@]213 (some centres not stated),n,x,n,x,x
O=c1[nH]c(=S)[nH]c(O)c1N=Nc1cc(S(=O)(=O)Nc2ccc(Cl)cc2)ccc1Cl,n,29.9µM,n,n,n
Cn1cnc([N+](=O)[O-])c1Sc1ccc([N+](=O)[O-])cc1,n,11µM,n,n,n
CCCCCOc1ccc(C)cc1CN(CCCl)CCCl,n,23.8µM,n,n,n
COc1ccc2c(c1)NP(=S)(Oc1ccccc1)N2 (configuration not stated),u,15µM,n,n,u
CC(C)C1C(=O)O[C@@H]2CCN3CC=C(COC(=O)[C@](C)(O)[C@]1(C)O)[C@H]23 (some centres not stated),n,x,n,x,x
O=C(CCl)c1ccc(Oc2ccc(C(=O)CCl)cc2)cc1,7.1µM,x,u,x,x
CC(=O)OC1CC2C(C)(C)C(=O)C=C[C@]2(C)C2CC[C@]3(C)C(=CC(=O)OC3c3ccoc3)[C@]12C (some centres not stated),20µM,x,n,x,x
O=P(N1CC1)(N1CC1)N1CCc2ccccc21,n,n,x,n,n
CSc1nc(N)c(N=Nc2ccc([As](=O)(O)O)cc2)c(=O)[nH]1,50µM,11µM,n,n,n
Cc1ccccc1N1C(=O)/C(=C/c2ccco2)C(=O)NC1=S,x,x,2.24µM,x,x
Cn1c(O)c(C(=Nc2ccccc2)SCc2ccc(Cl)cc2)c(=O)n(C)c1=O,u,26.7µM,n,n,n
CCCCC/C=C\C/C=C\CCCCCCCCCC(=O)NCCc1ccc(O)c(O)c1,n,x,x,x,x
CCOc1ccc(N2C(=O)/C(=C/c3ccco3)C(=O)NC2=S)cc1,79.4µM,1.34µM,22.4µM,22.4µM,n
